Results from PubChem BioAssay (NCI).
About 83,000 compounds went through this panel and 20% of them were active in at least one assay; those are over-represented in the sample as a whole.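 Assay: single dose, 48 h. Readout: percent growth (0 = no net growth; negative = cell death). Active: <10.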 Active and inactive are the calls of the source.

How the values were obtained:
Experiment in all cases: NCI-60 one-dose screen, 48 h (100 = growth as untreated, 0 = no growth, -100 = all killed)
Conditions in all cases: 10 µM unless noted
RPMI-8226 leukemia = system: RPMI-8226 leukemia
OVCAR-8 ovarian = system: OVCAR-8 ovarian
OVCAR-5 ovarian = system: OVCAR-5 ovarian
OVCAR-4 ovarian = system: OVCAR-4 ovarian
SK-OV-3 ovarian = system: SK-OV-3 ovarian
IGROV1 ovarian = system: IGROV1 ovarian
HS 578T breast = system: HS 578T breast
NCI/ADR-RES ovarian = system: NCI/ADR-RES ovarian
T-47D breast = system: T-47D breast
BT-549 breast = system: BT-549 breast
MDA-MB-435 melanoma = system: MDA-MB-435 melanoma
SW-620 colon = system: SW-620 colon
MCF7 breast = system: MCF7 breast
HCT-116 colon = system: HCT-116 colon
HCC-2998 colon = system: HCC-2998 colon
KM12 colon = system: KM12 colon
OVCAR-3 ovarian = system: OVCAR-3 ovarian

Measured: growth

CCC1CCc2nc3sc(C(=O)Nc4cccc(C)c4)c(N)c3cc2C1 (stereo unspecified)
inactive: RPMI-8226 leukemia 56.5% | OVCAR-8 ovarian 94.2% | OVCAR-5 ovarian 105% | OVCAR-4 ovarian 85% | SK-OV-3 ovarian 96.9% | IGROV1 ovarian 95.8% | HS 578T breast 87.7% | NCI/ADR-RES ovarian 76% | T-47D breast 96.9% | BT-549 breast 86.1% | SW-620 colon 53.2% | MCF7 breast 18.7% | HCT-116 colon 83.8% | HCC-2998 colon 100% | KM12 colon 48.5%
active: MDA-MB-435 melanoma -15.9%

CC(Br)C(OC(=O)c1ccccc1Cl)c1cc2c(cc1Br)OCO2 (stereo unspecified)
inactive: RPMI-8226 leukemia 92.2% | OVCAR-8 ovarian 94.8% | OVCAR-5 ovarian 89.6% | OVCAR-4 ovarian 77.9% | SK-OV-3 ovarian 124% | IGROV1 ovarian 68.9% | OVCAR-3 ovarian 89% | NCI/ADR-RES ovarian 85.1% | BT-549 breast 109% | MDA-MB-435 melanoma 75.3% | SW-620 colon 84.6% | MCF7 breast 95.2% | HCT-116 colon 66.6% | HCC-2998 colon 90.7% | KM12 colon 89%

CCN(Cc1ccc(CN(CC)C(=O)C(Br)Br)cc1)C(=O)C(Br)Br
inactive: RPMI-8226 leukemia 14.2% | OVCAR-8 ovarian 20.4% | OVCAR-5 ovarian 71.1% | OVCAR-4 ovarian 32.1% | SK-OV-3 ovarian 79.8% | IGROV1 ovarian 46.4% | HS 578T breast 38.1% | T-47D breast 27.9% | BT-549 breast 36% | MDA-MB-435 melanoma 22.3% | SW-620 colon 21.6% | MCF7 breast 24.4% | HCC-2998 colon 18.8%
active: OVCAR-3 ovarian 8.57% | HCT-116 colon -21% | KM12 colon 4.49%

COc1cc(/C=C/C(=O)c2ccc(NC(=O)CN3CCN(c4cc5c(cc4F)c(=O)c(C(=O)O)cn5C4CC4)CC3)cc2)cc(OC)c1OC
inactive: OVCAR-5 ovarian 16.9% | OVCAR-4 ovarian 16.4% | SK-OV-3 ovarian 33.3% | HS 578T breast 76.8% | NCI/ADR-RES ovarian 98.2% | T-47D breast 17.5% | MCF7 breast 26.5%
active: RPMI-8226 leukemia -18.8% | OVCAR-8 ovarian 4.74% | IGROV1 ovarian -1.19% | BT-549 breast -86.7% | MDA-MB-435 melanoma -1.52% | SW-620 colon 6.38% | HCT-116 colon -88.2% | KM12 colon -65.1%

NCCSC(c1ccccc1)(c1ccccc1)c1ccccc1
active: RPMI-8226 leukemia -24.7% | OVCAR-3 ovarian 2.29% | NCI/ADR-RES ovarian -21.9% | MDA-MB-435 melanoma -52.9% | MCF7 breast 2.6% | HCT-116 colon 7.63% | HCC-2998 colon -41.7%
inactive: OVCAR-8 ovarian 25% | OVCAR-5 ovarian 13.1% | OVCAR-4 ovarian 33.6% | SK-OV-3 ovarian 27.6% | IGROV1 ovarian 22.2% | T-47D breast 25.6% | BT-549 breast 22.1% | KM12 colon 17.9%

Nc1c(C(=O)Nc2ccccc2)sc2nc3c(cc12)CCC3
inactive: RPMI-8226 leukemia 83.4% | OVCAR-8 ovarian 88.2% | OVCAR-5 ovarian 99.4% | OVCAR-4 ovarian 78.9% | SK-OV-3 ovarian 95.5% | IGROV1 ovarian 90.2% | HS 578T breast 92.8% | NCI/ADR-RES ovarian 66.6% | T-47D breast 101% | BT-549 breast 81.7% | MCF7 breast 51.8% | HCT-116 colon 66.6% | HCC-2998 colon 89.4% | KM12 colon 52.8%
active: MDA-MB-435 melanoma -1%

O=C(O)C(=Cc1c2ccccc2cc2ccccc12)C(=O)O
inactive: RPMI-8226 leukemia 103% | OVCAR-8 ovarian 104% | OVCAR-5 ovarian 112% | OVCAR-4 ovarian 117% | SK-OV-3 ovarian 107% | IGROV1 ovarian 111% | OVCAR-3 ovarian 118% | HS 578T breast 106% | NCI/ADR-RES ovarian 98.3% | BT-549 breast 105% | MDA-MB-435 melanoma 109% | SW-620 colon 105% | MCF7 breast 97.5% | HCT-116 colon 97.7% | HCC-2998 colon 100% | KM12 colon 109%

O=C(CN1CCN(c2cc3c(cc2F)c(=O)c(C(=O)O)cn3C2CC2)CC1)Nc1ccc(C(=O)/C=C/c2ccccc2)cc1
active: RPMI-8226 leukemia 2.45% | OVCAR-8 ovarian 6.3% | BT-549 breast 9.61% | HCT-116 colon -83.6%
inactive: OVCAR-5 ovarian 82.6% | OVCAR-4 ovarian 86.4% | SK-OV-3 ovarian 93.6% | IGROV1 ovarian 42.9% | OVCAR-3 ovarian 54.9% | HS 578T breast 51.9% | NCI/ADR-RES ovarian 93.5% | T-47D breast 85.1% | MDA-MB-435 melanoma 19.2% | MCF7 breast 12.5% | HCC-2998 colon 70.1% | KM12 colon 25.3%

CCC1CCc2nc3sc(C(=O)Nc4ccccc4F)c(N)c3cc2C1 (stereo unspecified)
inactive: RPMI-8226 leukemia 47.5% | OVCAR-8 ovarian 83.3% | OVCAR-5 ovarian 87.6% | OVCAR-4 ovarian 90.9% | SK-OV-3 ovarian 80.7% | IGROV1 ovarian 88.3% | HS 578T breast 70% | NCI/ADR-RES ovarian 62.5% | T-47D breast 87.4% | BT-549 breast 76% | SW-620 colon 36.4% | MCF7 breast 18.9% | HCT-116 colon 63.8% | HCC-2998 colon 91.6% | KM12 colon 35.3%
active: MDA-MB-435 melanoma -15.5%

CCN(CC)CCCC(C)N=c1cc(Nc2cc(=NC(C)CCCN(CC)CC)c3cc(OC)ccc3o2)oc2ccc(OC)cc12 (stereo unspecified)
inactive: HS 578T breast 27.5% | T-47D breast 25.8%
active: RPMI-8226 leukemia -38.3% | OVCAR-8 ovarian -1.52% | OVCAR-5 ovarian -28.3% | OVCAR-4 ovarian -48.8% | SK-OV-3 ovarian 7.55% | IGROV1 ovarian -5.22% | NCI/ADR-RES ovarian 3.48% | BT-549 breast -69.4% | MDA-MB-435 melanoma -87.4% | SW-620 colon -2.14% | MCF7 breast -26.8% | HCT-116 colon -21.2% | KM12 colon -4.99%

O=C(CCC(=O)OC1CCCC1)OC1CCCC1
inactive: RPMI-8226 leukemia 95.1% | OVCAR-8 ovarian 91.6% | OVCAR-5 ovarian 98.7% | OVCAR-4 ovarian 107% | SK-OV-3 ovarian 110% | IGROV1 ovarian 110% | OVCAR-3 ovarian 102% | NCI/ADR-RES ovarian 105% | T-47D breast 94.1% | BT-549 breast 99.9% | MDA-MB-435 melanoma 100% | SW-620 colon 103% | MCF7 breast 95.2% | HCT-116 colon 109% | HCC-2998 colon 101% | KM12 colon 102%

CCNCc1ccncc1
inactive: RPMI-8226 leukemia 98.8% | OVCAR-8 ovarian 103% | OVCAR-5 ovarian 112% | OVCAR-4 ovarian 97.8% | SK-OV-3 ovarian 94.7% | IGROV1 ovarian 111% | HS 578T breast 103% | NCI/ADR-RES ovarian 106% | T-47D breast 96.9% | BT-549 breast 114% | MDA-MB-435 melanoma 95.6% | MCF7 breast 96.6% | HCT-116 colon 104% | HCC-2998 colon 99.5% | KM12 colon 106%

COc1ccc(NC(=S)/N=c2\oc3c(OC)cccc3cc2-c2cc3ccccc3[nH]2)cc1
inactive: RPMI-8226 leukemia 105% | OVCAR-8 ovarian 54.8% | OVCAR-5 ovarian 91.5% | OVCAR-4 ovarian 56.4% | SK-OV-3 ovarian 69.4% | IGROV1 ovarian 63.1% | HS 578T breast 36.4% | NCI/ADR-RES ovarian 56.7% | BT-549 breast 90.4% | MDA-MB-435 melanoma 77.2% | SW-620 colon 84.3% | MCF7 breast 81% | HCT-116 colon 64.7% | HCC-2998 colon 101% | KM12 colon 73.2%

c1ccc2nc(-c3ccc4ccccc4n3)ccc2c1
inactive: RPMI-8226 leukemia 90.8% | OVCAR-8 ovarian 98.6% | OVCAR-5 ovarian 97.2% | OVCAR-4 ovarian 92.3% | SK-OV-3 ovarian 90.1% | IGROV1 ovarian 79.5% | OVCAR-3 ovarian 97.4% | HS 578T breast 105% | NCI/ADR-RES ovarian 99.7% | BT-549 breast 93.7% | MDA-MB-435 melanoma 91.9% | SW-620 colon 100% | MCF7 breast 61.8% | HCT-116 colon 88.7% | HCC-2998 colon 101% | KM12 colon 90.4%

O=C(C[N+](=O)[O-])c1ccc(Cl)cc1
inactive: RPMI-8226 leukemia 100% | OVCAR-8 ovarian 116% | OVCAR-5 ovarian 110% | OVCAR-4 ovarian 111% | SK-OV-3 ovarian 113% | OVCAR-3 ovarian 113% | HS 578T breast 100% | NCI/ADR-RES ovarian 109% | T-47D breast 113% | BT-549 breast 102% | MDA-MB-435 melanoma 114% | SW-620 colon 106% | MCF7 breast 100% | HCT-116 colon 101% | HCC-2998 colon 110% | KM12 colon 109%

COc1ccc(OC)c(NC(=O)c2cc(S(=O)(=O)N3CCc4ccccc43)ccc2OC)c1
inactive: RPMI-8226 leukemia 82.6% | OVCAR-8 ovarian 75.5% | OVCAR-5 ovarian 89.8% | OVCAR-4 ovarian 94.2% | SK-OV-3 ovarian 92.6% | NCI/ADR-RES ovarian 94.3% | T-47D breast 93.4% | BT-549 breast 104% | MDA-MB-435 melanoma 96.1% | SW-620 colon 96.7% | MCF7 breast 113% | HCT-116 colon 72.2% | KM12 colon 111%
active: IGROV1 ovarian -39.9% | HS 578T breast -43.4%

CC[C@H](C)[C@H]1NC(=O)[C@@H](N[C@](C)(O)[C@@H](N)CC(C)C)[C@@H](C)OC(=O)[C@H](Cc2ccc(OC)cc2)N(C)C(=O)[C@@H]2CCCN2C(=O)[C@H](CC(C)C)NC(=O)[C@@H](C)C(=O)[C@H](C(C)C)OC(=O)C[C@@H]1O
active: RPMI-8226 leukemia -33% | OVCAR-8 ovarian -13.6% | OVCAR-5 ovarian -14.9% | OVCAR-4 ovarian -6.08% | SK-OV-3 ovarian -13% | IGROV1 ovarian -13.4% | OVCAR-3 ovarian -20.8% | HS 578T breast -4.99% | T-47D breast -15.4% | BT-549 breast -45.9% | MDA-MB-435 melanoma -35.4% | SW-620 colon 0.636% | MCF7 breast 2.76% | HCT-116 colon -15.1% | HCC-2998 colon -26.8% | KM12 colon -14.8%

CN(C)c1ccc(-c2ccc(-c3ccc(C(=N)N)cn3)o2)cc1
inactive: NCI/ADR-RES ovarian 22.5%
active: RPMI-8226 leukemia -43.4% | OVCAR-8 ovarian -54.7% | OVCAR-5 ovarian -25% | OVCAR-4 ovarian -17.3% | SK-OV-3 ovarian -24.4% | IGROV1 ovarian -26.8% | OVCAR-3 ovarian -96.7% | HS 578T breast -19.7% | BT-549 breast -11.8% | MDA-MB-435 melanoma -84.2% | SW-620 colon -72.6% | MCF7 breast -38.1% | HCT-116 colon -62.4% | HCC-2998 colon -73.5% | KM12 colon -97%

COc1ccc(-n2c(C)cc(-c3ccccc3)c2C)cc1
inactive: RPMI-8226 leukemia 14.9% | OVCAR-8 ovarian 51.6% | OVCAR-5 ovarian 63.8% | OVCAR-4 ovarian 38% | SK-OV-3 ovarian 83.2% | IGROV1 ovarian 72% | OVCAR-3 ovarian 75.5% | HS 578T breast 74.1% | NCI/ADR-RES ovarian 40.2% | BT-549 breast 47% | MDA-MB-435 melanoma 12.1% | SW-620 colon 41.2% | MCF7 breast 28% | HCT-116 colon 21% | HCC-2998 colon 35.1% | KM12 colon 37.7%
